{"source": "PubChem BioAssay AID720513", "about": "(Broad Institute, 2013)", "note": "Out of some 2,100 compounds screened, about 480 (23%) were called active. Roughly 5% stayed inconclusive and do not appear here.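 Rule for the calls: active = fitted curve reaches 40% activation at or below the top valid concentration, in every replicate test; inconclusive = replicate tests disagree on the call; inactive = the rest, including activity in the opposite direction.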 A selection follows. Measured potencies and affinities stand elsewhere.", "data": [{"experiment": "activators raising PGC1a acetylation in cells, dose response, cell-based, cherry-picked samples, set 6 (AID 720513);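 note: cells made to overexpress flag tagged PGC1a plus GCN5 acetyltransferase by viral infection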", "conditions": "U2OS PGC1a acetylation AlphaLISA, overnight, 0 = neutral, -100 = inhibitor control; series mostly up to 19.5 µM", "values": [{"molecule": "COc1cnc(-c2ccccn2)nc1Sc1ccc(C)cc1", "outcome": "inactive"}, {"molecule": "CCOC(=O)C1(Cc2cccc(Cl)c2)CCCN(C(=O)c2cccnc2)C1", "note": "(stereo not drawn)", "outcome": "inactive"}, {"molecule": "C[C@H]1CN([C@@H](C)CO)C(=O)CCCn2nncc2CO[C@@H]1CN(C)C(=O)c1ccc(N2CCN(C)CC2)cc1", "outcome": "inactive"}, {"molecule": "C[C@H]1CN([C@@H](C)CO)C(=O)c2cc(-c3cncnc3)cnc2O[C@@H]1CN(C)C(=O)c1cccc(F)c1", "outcome": "inactive"}, {"molecule": "C[C@@H]1CN([C@@H](C)CO)C(=O)c2cc(NS(C)(=O)=O)ccc2O[C@@H](C)CCCCO[C@H]1CN(C)C(=O)Nc1ccc(F)cc1", "outcome": "inactive"}, {"molecule": "C[C@H]1CN([C@@H](C)CO)C(=O)c2cc(C#Cc3ccc(F)cc3)cnc2O[C@@H]1CN(C)C(=O)Nc1ccc(F)cc1", "outcome": "inactive"}, {"molecule": "C[C@@H]1CN([C@H](C)CO)C(=O)c2cccc(NC(=O)c3nc4ccccc4s3)c2O[C@@H]1CN(C)C(=O)Nc1ccc(F)cc1", "outcome": "inactive"}, {"molecule": "C[C@H]1CCCCO[C@@H](CN(C)C(=O)c2ccccc2)[C@@H](C)CN([C@@H](C)CO)C(=O)c2cc(NC(=O)Nc3ccc(F)cc3)ccc2O1", "outcome": "inactive"}, {"molecule": "CCOC(=O)CN1C(=N)N(c2nc(NC(C)C)nc(OC)n2)CC1=O", "outcome": "inactive"}, {"molecule": "CC1CCc2sc(C(=O)Nc3nnc(SCc4ccc(F)cc4)s3)cc2C1", "note": "(stereo not drawn)", "outcome": "inactive"}, {"molecule": "CCc1ccc(-c2cn3nc(-c4ccccc4)cnc3n2)cc1", "outcome": "inactive"}, {"molecule": "COCC(=O)Nc1ccc2c(c1)OC[C@H](C)N(C(=O)c1ccccc1F)C[C@H](C)[C@H](OC)CN(C)C2=O", "outcome": "inactive"}, {"molecule": "OC[C@@H]1[C@H](c2ccc(/C=C/c3ccccc3)cc2)[C@H]2CN(CCC(F)(F)F)CCCCN12", "outcome": "inactive"}, {"molecule": "CCCCOc1ccc(CNC(=O)NS(=O)(=O)c2ccc(OCC(C)C)cc2)cc1", "outcome": "inactive"}, {"molecule": "CC(C)C#Cc1ccc2c(c1)O[C@@H](CN(C)Cc1ccccc1)[C@@H](C)CN([C@@H](C)CO)S2(=O)=O", "outcome": "inactive"}, {"molecule": "COc1ccc(-c2nc3ccccc3c(=O)o2)cc1OC", "outcome": "inactive"}, {"molecule": "COc1ccc(-c2cc(C(=O)O)[nH]n2)cc1OC", "outcome": "inactive"}, {"molecule": "Cc1ccc(C(=O)N2CCN(c3ncccn3)CC2)cc1", "outcome": "inactive"}, {"molecule": "O=C(Nc1ccc(N2CCN(Cc3ccccc3F)CC2)cc1)c1ccc([N+](=O)[O-])o1", "outcome": "inactive"}, {"molecule": "N#Cc1cc(Oc2cccc3cccnc23)c(-n2nnc3ccccc32)cc1C#N", "outcome": "inactive"}, {"molecule": "O=C1CN(S(=O)(=O)Cc2ccccc2)C[C@@H]2[C@@H](c3ccc(C#Cc4cccc(F)c4)cc3)[C@@H](CO)N12", "outcome": "inactive"}, {"molecule": "COC(=O)c1ccc(OC)c(OC2CCCC2)c1", "outcome": "inactive"}, {"molecule": "N#Cc1ccc(-c2ccc([C@@H]3[C@H]4CNC[C@@H]3N4Cc3ccc4c(c3)OCO4)cc2)cc1", "outcome": "inactive"}]}]}
